Test results: publication PMC7862700, “An all-to-all approach to the identification of sequence-specific readers for epigenetic DNA modifications on cytosine”

Assays:
Test in all cases: DAPPL (digital affinity profiling via proximity ligation, sequencing); 10 mM Tris-HCl pH 7.5, 50 mM NaCl, 1 mM DTT, 4% glycerol, room temperature, 30 min; GST-TFs on glutathione beads, 16-mer random dsDNA library, 0.1% formaldehyde crosslink after washing; high values mean tight binding
Conditions in all cases: protein: recombinant; tags: N-terminal GST; dsDNA, one strand shown
FLI1 = target: T1, FLI1 (Homo sapiens, UniProt Q01543 1-452)
T1 sequence: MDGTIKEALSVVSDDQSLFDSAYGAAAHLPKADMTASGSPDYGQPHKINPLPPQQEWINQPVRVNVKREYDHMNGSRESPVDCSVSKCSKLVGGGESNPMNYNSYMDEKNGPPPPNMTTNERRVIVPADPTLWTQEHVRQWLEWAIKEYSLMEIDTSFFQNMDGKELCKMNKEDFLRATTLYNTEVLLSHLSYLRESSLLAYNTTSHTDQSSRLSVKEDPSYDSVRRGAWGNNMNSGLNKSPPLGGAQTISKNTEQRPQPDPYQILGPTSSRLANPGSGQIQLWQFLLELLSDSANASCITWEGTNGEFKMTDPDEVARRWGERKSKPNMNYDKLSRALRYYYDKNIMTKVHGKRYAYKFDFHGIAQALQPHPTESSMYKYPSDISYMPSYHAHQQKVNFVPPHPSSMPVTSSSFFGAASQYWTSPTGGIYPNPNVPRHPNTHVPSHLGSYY
Procedure, shortened: (§1)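 Human transcription factors were made in yeast as GST fusions, captured on glutathione beads and barcoded with DNA. With a tag-only sample included, the pool was incubated with 200 nmole of a random double-stranded 16-mer DNA library in Tris/NaCl/DTT/glycerol buffer at room temperature for 30 min, then crosslinked with 0.1% formaldehyde after washing, ligated by proximity, amplified and sequenced. For binding signal, each hexamer's read frequency for a factor is divided by its frequency for the tag-only sample.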

ELK1 = target: T2, ELK1 (Homo sapiens, UniProt P19419 1-428)
T2 sequence: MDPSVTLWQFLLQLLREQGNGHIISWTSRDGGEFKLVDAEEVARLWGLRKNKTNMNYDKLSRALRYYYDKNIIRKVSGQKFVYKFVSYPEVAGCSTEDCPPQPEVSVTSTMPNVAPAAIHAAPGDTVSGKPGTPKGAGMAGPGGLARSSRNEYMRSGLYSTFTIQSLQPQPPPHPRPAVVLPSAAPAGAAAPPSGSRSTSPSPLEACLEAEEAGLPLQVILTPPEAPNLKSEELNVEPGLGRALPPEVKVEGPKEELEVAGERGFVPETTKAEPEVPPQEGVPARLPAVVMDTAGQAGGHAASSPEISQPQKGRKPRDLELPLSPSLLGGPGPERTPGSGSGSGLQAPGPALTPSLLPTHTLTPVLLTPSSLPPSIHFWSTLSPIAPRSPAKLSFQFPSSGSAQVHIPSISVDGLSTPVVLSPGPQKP
Procedure, shortened: as §1

GABPA = target: T3, GABPA (Homo sapiens, UniProt Q06546 1-454)
T3 sequence: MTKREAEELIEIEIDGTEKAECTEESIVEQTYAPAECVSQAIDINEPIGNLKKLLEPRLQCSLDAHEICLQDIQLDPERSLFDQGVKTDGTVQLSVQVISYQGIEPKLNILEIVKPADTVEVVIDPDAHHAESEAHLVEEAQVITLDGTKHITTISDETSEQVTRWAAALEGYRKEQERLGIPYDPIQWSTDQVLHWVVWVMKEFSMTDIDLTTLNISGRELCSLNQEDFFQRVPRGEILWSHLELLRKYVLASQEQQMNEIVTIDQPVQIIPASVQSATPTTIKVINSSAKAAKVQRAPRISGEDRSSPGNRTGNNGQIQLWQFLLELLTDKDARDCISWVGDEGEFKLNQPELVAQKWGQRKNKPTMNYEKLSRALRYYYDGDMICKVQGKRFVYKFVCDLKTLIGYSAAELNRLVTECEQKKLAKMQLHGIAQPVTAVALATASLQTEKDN
Procedure, shortened: as §1

ERG = target: T4, ERG (Homo sapiens, UniProt P11308 1-479)
T4 sequence: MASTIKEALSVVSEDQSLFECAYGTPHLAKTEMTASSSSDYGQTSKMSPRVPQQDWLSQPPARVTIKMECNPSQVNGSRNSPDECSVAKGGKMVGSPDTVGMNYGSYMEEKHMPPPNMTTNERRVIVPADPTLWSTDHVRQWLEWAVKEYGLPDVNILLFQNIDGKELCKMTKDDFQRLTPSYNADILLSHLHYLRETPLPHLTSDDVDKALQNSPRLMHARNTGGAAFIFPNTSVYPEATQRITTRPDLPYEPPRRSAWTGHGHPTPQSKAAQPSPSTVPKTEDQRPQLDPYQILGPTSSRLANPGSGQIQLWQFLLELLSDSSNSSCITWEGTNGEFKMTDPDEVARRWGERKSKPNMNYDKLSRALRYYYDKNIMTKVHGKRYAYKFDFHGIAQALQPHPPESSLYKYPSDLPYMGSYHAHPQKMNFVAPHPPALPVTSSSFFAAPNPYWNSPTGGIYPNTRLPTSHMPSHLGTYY
Procedure, shortened: as §1

ELF1 = ELF1 (Homo sapiens, UniProt P32519 1-619)
Procedure, shortened: as §1

EHF = target: T5, EHF (Homo sapiens, UniProt Q9NZC4 1-300)
T5 sequence: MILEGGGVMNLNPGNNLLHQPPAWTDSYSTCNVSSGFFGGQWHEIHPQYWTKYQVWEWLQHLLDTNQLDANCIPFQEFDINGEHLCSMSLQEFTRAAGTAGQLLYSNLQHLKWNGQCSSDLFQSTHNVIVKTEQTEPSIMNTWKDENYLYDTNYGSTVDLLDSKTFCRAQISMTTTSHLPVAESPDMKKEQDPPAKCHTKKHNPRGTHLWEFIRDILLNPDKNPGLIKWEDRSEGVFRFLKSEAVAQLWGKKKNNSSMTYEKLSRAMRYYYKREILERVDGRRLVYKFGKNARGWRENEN
Procedure, shortened: as §1

SPI1 = SPI1 (Homo sapiens, UniProt P17947 1-270)
Procedure, shortened: as §1

SPIB = SPIB (Homo sapiens, UniProt Q01892 1-262)
Procedure, shortened: as §1

ELK3 = target: T6, ELK3 (Homo sapiens, UniProt P41970 1-407)
T6 sequence: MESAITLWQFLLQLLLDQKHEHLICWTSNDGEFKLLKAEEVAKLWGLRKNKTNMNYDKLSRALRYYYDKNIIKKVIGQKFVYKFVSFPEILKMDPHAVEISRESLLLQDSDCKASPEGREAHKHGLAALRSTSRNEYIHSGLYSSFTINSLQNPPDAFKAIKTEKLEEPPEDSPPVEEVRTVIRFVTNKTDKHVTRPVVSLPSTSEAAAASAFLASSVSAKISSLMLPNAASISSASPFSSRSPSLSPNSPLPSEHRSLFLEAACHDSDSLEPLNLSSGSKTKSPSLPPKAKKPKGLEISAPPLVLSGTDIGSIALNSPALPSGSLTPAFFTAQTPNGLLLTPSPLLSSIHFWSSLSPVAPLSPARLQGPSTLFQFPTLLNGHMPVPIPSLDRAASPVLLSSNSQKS
Procedure, shortened: as §1

FEV = target: T7, FEV (Homo sapiens, UniProt Q99581 1-238)
T7 sequence: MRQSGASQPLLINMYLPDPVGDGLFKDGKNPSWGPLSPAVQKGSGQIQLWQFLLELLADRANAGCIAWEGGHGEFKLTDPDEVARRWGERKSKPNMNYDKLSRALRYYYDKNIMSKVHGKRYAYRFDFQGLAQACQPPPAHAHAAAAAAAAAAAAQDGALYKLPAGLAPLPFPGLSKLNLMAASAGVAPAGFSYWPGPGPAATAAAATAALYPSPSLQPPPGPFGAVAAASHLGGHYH
Procedure, shortened: as §1

ETV5 = ETV5 (Homo sapiens, UniProt P41161 1-510)
Procedure, shortened: as §1

SPIC = target: T8, SPIC (Homo sapiens, UniProt Q8N5J4 1-248)
T8 sequence: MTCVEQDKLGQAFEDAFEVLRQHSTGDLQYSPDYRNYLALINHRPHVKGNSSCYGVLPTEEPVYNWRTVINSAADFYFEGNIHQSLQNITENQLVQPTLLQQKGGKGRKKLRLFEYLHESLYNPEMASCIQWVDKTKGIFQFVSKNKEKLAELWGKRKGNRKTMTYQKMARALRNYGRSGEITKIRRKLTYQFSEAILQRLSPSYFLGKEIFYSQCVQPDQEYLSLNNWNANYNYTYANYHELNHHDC
Procedure, shortened: as §1

ELF4 = ELF4 (Homo sapiens, UniProt Q99607 1-663)
Procedure, shortened: as §1

ELK4 = target: T9, ELK4 (Homo sapiens, UniProt P28324-2 1-405)
T9 sequence: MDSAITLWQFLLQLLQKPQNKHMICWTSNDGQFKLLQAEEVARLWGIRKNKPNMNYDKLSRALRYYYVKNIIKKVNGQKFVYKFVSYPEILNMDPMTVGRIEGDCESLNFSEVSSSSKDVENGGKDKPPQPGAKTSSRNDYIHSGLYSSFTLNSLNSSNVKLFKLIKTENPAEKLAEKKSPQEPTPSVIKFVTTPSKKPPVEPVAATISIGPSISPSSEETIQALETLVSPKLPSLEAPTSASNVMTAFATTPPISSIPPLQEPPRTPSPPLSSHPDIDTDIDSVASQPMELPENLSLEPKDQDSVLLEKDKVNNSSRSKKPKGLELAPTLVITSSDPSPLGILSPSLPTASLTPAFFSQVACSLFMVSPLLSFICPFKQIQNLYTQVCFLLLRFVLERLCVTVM
Procedure, shortened: as §1

ETV2 = target: T10, ETV2 (Homo sapiens, UniProt O00321 1-342)
T10 sequence: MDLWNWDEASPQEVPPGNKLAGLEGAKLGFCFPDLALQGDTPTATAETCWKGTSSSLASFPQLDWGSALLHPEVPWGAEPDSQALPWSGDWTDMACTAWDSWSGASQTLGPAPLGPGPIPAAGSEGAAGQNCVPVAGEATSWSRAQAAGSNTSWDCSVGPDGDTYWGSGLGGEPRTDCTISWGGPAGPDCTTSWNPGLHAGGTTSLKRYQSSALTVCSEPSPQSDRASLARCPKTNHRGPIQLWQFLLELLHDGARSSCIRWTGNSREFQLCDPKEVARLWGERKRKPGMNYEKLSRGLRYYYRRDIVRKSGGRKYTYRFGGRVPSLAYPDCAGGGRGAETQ
Procedure, shortened: as §1

ELF3 = target: T11, ELF3 (Homo sapiens, UniProt P78545 1-371)
T11 sequence: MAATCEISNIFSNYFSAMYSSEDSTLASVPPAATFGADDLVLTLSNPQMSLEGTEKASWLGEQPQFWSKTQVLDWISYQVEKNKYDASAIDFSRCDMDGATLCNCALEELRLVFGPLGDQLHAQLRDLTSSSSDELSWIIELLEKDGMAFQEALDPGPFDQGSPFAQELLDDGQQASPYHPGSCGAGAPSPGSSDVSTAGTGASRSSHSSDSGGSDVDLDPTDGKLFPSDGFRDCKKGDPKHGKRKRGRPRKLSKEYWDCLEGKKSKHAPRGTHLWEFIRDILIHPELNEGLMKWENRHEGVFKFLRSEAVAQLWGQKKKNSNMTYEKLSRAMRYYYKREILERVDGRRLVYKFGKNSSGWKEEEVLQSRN
Procedure, shortened: as §1

CRX = CRX (Homo sapiens, UniProt O43186 1-299)
Procedure, shortened: as §1

ETV1 = ETV1 (Homo sapiens, UniProt P50549 1-477)
Procedure, shortened: as §1

SPIB, sequence (Q01892 whole entry): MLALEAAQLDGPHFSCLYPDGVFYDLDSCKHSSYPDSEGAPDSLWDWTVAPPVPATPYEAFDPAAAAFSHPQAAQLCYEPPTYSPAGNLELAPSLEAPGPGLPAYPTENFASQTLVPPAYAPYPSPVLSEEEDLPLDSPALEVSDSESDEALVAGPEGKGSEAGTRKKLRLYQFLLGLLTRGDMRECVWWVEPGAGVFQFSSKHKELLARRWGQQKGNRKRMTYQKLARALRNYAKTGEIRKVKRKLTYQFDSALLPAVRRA
ELF4, sequence (Q99607 whole entry): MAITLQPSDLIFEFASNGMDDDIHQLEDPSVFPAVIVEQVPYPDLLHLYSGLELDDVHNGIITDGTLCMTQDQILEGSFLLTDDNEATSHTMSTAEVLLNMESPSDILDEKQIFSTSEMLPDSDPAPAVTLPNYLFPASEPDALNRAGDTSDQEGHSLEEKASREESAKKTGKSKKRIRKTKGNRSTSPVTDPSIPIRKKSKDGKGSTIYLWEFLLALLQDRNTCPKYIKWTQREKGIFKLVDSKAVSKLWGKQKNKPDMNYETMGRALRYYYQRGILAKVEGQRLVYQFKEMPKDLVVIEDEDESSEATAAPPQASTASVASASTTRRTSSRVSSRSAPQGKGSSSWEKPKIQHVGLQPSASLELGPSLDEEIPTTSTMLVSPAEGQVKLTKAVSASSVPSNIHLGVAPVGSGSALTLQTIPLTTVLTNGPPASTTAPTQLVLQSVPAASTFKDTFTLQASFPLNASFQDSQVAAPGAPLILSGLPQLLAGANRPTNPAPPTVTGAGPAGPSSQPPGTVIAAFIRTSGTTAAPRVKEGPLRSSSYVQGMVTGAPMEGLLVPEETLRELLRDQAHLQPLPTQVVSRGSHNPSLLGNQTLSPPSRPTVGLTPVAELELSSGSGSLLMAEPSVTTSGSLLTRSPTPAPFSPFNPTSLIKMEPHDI
ETV5, sequence (P41161 whole entry): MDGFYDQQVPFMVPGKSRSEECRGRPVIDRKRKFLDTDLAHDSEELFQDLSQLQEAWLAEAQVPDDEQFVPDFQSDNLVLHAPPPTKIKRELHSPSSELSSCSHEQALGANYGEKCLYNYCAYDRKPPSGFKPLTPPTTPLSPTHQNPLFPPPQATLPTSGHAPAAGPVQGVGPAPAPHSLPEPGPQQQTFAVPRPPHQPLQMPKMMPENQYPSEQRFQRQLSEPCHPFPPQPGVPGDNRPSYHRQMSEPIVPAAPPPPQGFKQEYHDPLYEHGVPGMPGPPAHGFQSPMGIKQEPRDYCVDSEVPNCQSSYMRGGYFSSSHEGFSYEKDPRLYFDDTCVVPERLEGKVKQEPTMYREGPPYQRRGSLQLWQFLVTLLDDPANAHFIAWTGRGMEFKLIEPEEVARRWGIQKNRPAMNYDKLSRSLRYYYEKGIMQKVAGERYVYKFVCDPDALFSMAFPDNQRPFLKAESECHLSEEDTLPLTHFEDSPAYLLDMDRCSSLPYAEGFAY
ELF1, sequence (P32519 whole entry): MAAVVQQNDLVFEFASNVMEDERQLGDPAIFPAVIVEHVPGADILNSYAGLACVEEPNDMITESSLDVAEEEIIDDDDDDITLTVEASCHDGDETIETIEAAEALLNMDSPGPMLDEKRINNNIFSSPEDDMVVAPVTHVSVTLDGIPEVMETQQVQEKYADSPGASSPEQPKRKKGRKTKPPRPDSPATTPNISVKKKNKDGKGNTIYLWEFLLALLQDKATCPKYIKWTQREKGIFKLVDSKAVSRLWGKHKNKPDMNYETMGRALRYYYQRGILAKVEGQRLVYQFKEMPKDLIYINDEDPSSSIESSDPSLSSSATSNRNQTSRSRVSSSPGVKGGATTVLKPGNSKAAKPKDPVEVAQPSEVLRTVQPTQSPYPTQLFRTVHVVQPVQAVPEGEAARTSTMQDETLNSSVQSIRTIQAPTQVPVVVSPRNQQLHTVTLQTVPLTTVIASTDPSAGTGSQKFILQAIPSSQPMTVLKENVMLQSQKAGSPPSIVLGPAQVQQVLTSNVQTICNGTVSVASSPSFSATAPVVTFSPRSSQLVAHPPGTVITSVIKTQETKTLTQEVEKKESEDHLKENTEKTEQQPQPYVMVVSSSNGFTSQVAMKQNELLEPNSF
CRX, sequence (O43186 whole entry): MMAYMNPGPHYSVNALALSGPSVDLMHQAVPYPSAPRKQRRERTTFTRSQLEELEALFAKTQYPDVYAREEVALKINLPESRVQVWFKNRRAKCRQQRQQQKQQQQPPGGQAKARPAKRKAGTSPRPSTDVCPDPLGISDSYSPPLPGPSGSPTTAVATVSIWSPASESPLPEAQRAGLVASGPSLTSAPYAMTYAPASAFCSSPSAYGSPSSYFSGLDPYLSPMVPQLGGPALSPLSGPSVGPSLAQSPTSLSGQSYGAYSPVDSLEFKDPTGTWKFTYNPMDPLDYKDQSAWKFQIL
ETV1, sequence (P50549 whole entry): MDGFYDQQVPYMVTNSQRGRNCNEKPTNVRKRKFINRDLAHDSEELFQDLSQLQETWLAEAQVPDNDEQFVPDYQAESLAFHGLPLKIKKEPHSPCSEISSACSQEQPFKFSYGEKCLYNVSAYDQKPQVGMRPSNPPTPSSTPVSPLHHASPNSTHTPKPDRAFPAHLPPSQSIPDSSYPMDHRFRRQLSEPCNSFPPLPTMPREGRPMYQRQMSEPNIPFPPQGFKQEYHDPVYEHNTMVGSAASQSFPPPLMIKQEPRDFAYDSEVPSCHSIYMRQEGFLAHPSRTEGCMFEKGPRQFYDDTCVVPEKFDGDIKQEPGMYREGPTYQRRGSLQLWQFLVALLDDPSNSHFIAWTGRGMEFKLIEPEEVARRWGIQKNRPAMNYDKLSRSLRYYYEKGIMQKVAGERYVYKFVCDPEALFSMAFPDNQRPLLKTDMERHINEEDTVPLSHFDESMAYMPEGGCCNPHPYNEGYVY

Q: How did the binding signal (FLI1) turn out when CCTCGG was run?
A: 1.2 fold enrichment (6-mer frequency, TF over GST control)

Q: What about the binding signal (ELK1) of the same sequence?
A: 1.17 fold enrichment (6-mer frequency, TF over GST control)

Q: And the binding signal (GABPA)?
A: 1.2 fold enrichment (6-mer frequency, TF over GST control)

Q: What about the binding signal (ERG) of the same sequence?
A: 1.2 fold enrichment (6-mer frequency, TF over GST control)

Q: What about the binding signal (ELF1) of the same sequence?
A: 1.24 fold enrichment (6-mer frequency, TF over GST control)

Q: And the binding signal (EHF)?
A: 1.33 fold enrichment (6-mer frequency, TF over GST control)

Q: What about the binding signal (SPI1) of the same sequence?
A: 1.14 fold enrichment (6-mer frequency, TF over GST control)

Q: What about the binding signal (SPIB) of the same sequence?
A: 1.15 fold enrichment (6-mer frequency, TF over GST control)

Q: And the binding signal (ELK3)?
A: 1.05 fold enrichment (6-mer frequency, TF over GST control)

Q: What about the binding signal (FEV) of the same sequence?
A: 1.07 fold enrichment (6-mer frequency, TF over GST control)

Q: And the binding signal (ETV5)?
A: 1.2 fold enrichment (6-mer frequency, TF over GST control)

Q: And the binding signal (SPIC)?
A: 1.1 fold enrichment (6-mer frequency, TF over GST control)

Q: And the binding signal (ELF4)?
A: 1.25 fold enrichment (6-mer frequency, TF over GST control)

Q: And the binding signal (ELK4)?
A: 1.24 fold enrichment (6-mer frequency, TF over GST control)

Q: And the binding signal (ETV2)?
A: 1.24 fold enrichment (6-mer frequency, TF over GST control)

Q: What about the binding signal (ELF3) of the same sequence?
A: 1.3 fold enrichment (6-mer frequency, TF over GST control)

Q: What about the binding signal (CRX) of the same sequence?
A: 1.02 fold enrichment (6-mer frequency, TF over GST control)

Q: And the binding signal (ETV1)?
A: 1.28 fold enrichment (6-mer frequency, TF over GST control)

Q: Which results are given for CTCAGT?
A: binding signal (FLI1): 1.16 fold enrichment (6-mer frequency, TF over GST control); binding signal (ELK1): 1.21 fold enrichment (6-mer frequency, TF over GST control); binding signal (GABPA): 1.2 fold enrichment (6-mer frequency, TF over GST control); binding signal (ERG): 1.13 fold enrichment (6-mer frequency, TF over GST control); binding signal (ELF1): 1.22 fold enrichment (6-mer frequency, TF over GST control); binding signal (EHF): 1.06 fold enrichment (6-mer frequency, TF over GST control); binding signal (SPI1): 1.18 fold enrichment (6-mer frequency, TF over GST control); binding signal (SPIB): 1.14 fold enrichment (6-mer frequency, TF over GST control); binding signal (ELK3): 1.24 fold enrichment (6-mer frequency, TF over GST control); binding signal (FEV): 1.12 fold enrichment (6-mer frequency, TF over GST control); binding signal (ETV5): 1.14 fold enrichment (6-mer frequency, TF over GST control); binding signal (SPIC): 1.24 fold enrichment (6-mer frequency, TF over GST control); binding signal (ELF4): 1.21 fold enrichment (6-mer frequency, TF over GST control); binding signal (ELK4): 1.19 fold enrichment (6-mer frequency, TF over GST control); binding signal (ETV2): 1.2 fold enrichment (6-mer frequency, TF over GST control); binding signal (ELF3): 1.35 fold enrichment (6-mer frequency, TF over GST control); binding signal (CRX): 1.08 fold enrichment (6-mer frequency, TF over GST control); binding signal (ETV1): 1.12 fold enrichment (6-mer frequency, TF over GST control)
